The entries come from a sample that favours hits as a whole.
Dicer processing: human Dicer pre-microRNA cleavage inhibition; Q9UPY3; cat-ELCCA pre-miR-21 Dicer processing, chemiluminescence; active compounds read high; z-score at 25 µM; 47,000 compounds, 6% hits; in the data active means z-score above about 3, passing the limit was not always enough;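 further: plate controls were vehicle for no effect and no enzyme for full effect; higher signal means more uncleaved substrate so more Dicer inhibition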
* = called active by the depositor.

SMILES | Dicer processing
CCc1nnc2sc(-c3cc(C)nc4ccccc34)nn12 | -1.12
CC(C)S(=O)(=O)c1csc(C(=O)NNC(=O)Nc2ccc(Cl)cc2)c1-n1cccc1 | 0.21
O=C(Nc1nc2ccccc2c(=O)s1)c1ccccc1 | 1.04
CN(C)c1ccc(-c2nc3n(n2)C(c2ccc(Cl)cc2)C2=C(CCCC2=O)N3)cc1 (stereo not drawn) | 6.25
COc1ccc(NC(=O)c2cc3n(n2)C(C(F)(F)F)CC(c2ccco2)N3)cc1OC (stereo not drawn) | -0.8
CN(C)/C=C1/C=C(c2ccccc2)OC1=S | 0.1
Cn1ccc(NC(=O)/C(C#N)=C/c2ccc(Cl)cc2)n1 | -1.01
Cc1c(C)c(C)c(CSC2=NCC(C)N2)c(C)c1C (stereo not drawn) | 4.05*
C=CCn1c(=S)[nH]c2sc3c(c2c1=O)CCC(C)C3 (stereo not drawn) | -5.45
COC(=O)C1(C)CCC(C(=O)O)C1(C)C (stereo not drawn) | 1.27
CC1(C(=O)O)C2C=CC3(CN(Cc4ccccc4)C(=O)C31)O2 (stereo not drawn) | 2.62
O=C(NNC(=S)Nc1ccccc1C(F)(F)F)c1ccc(-c2ccc(Cl)cc2)s1 | 4.3*
COc1ccc(O)c(C2=NN3C(C2)c2cccc(OC)c2OC3c2cccc(OC)c2OC)c1 (stereo not drawn) | 2.07
CCc1ccnc(NC(=O)Nc2cccc3ccccc23)c1 | 1.86
CCOC(=O)CSc1nc2c(c(=O)[nH]1)C1(CCCCC1)Cc1ccccc1-2 | -0.76
O=C1CS/C(=C/C(=O)N2CCCC2)N1 | 0.08
O=[N+]([O-])c1ccc(N2CCCN(S(=O)(=O)c3ccc(Cl)cc3)CC2)nc1 | -0.62
Cc1ccc(S(=O)(=O)n2nc(-c3ccc(Cl)cc3)nc2NCc2ccco2)cc1 | 3.39*
CCCN(CCC)C1=C(C(=O)c2ccccc2)N(CC(N)=O)S(=O)(=O)c2ccccc21 | 3.45*
O=C(Nc1ccc(N2CCC(n3cccc3)CC2)cc1)c1cccs1 | 2.36
Cn1c(NCCc2ccccc2)nc2c1c(=O)n(Cc1ccccc1)c(=O)n2C | 2.09
COc1ccc(COC(=O)C2=C(C)NC3=C(C(=O)CCC3)C2c2coc3ccc(C)cc3c2=O)cc1 (stereo not drawn) | 0.44
CCCOc1ccc(N2C(=O)CC(SCC(N)C(=O)OCC)C2=O)cc1 (stereo not drawn) | -0.88
Cc1c(C)c(C)c(S(=O)(=O)NCCCN(C)C)c(C)c1C | 1.88
COc1ccc(CN2CCN(Cc3cc(OC)ccc3O)CC2)cc1 | 2.64
SMILES | Dicer processing
COc1cc(CN2CCN(Cc3cccc4ccccc34)CC2)cc(OC)c1 | 3.66*
O=C1Nc2ccc(Cl)cc2C(c2ccccc2)=Nc2ccccc21 | -1.2
COc1ccc2c(c1)CCCN2C(=O)c1sc2ccccc2c1Cl | -1.13
COc1cccc(C2C(C(=O)OC3CCCCC3)=C(C)NC3=C2C(=O)CCC3)c1OC (stereo not drawn) | 1.51
COc1ccc(C2SCCN2S(=O)(=O)c2cccc(C)c2)cc1OC (stereo not drawn) | 0.87
CC1=C(C)CC2C(=O)N(c3ccccc3F)C(=O)C2C1 (stereo not drawn) | 4.94*
O=C(/C=C1/NCCS1)c1ccc(Cl)cc1 | 3.78*
Cc1nn(C)c(C)c1NC(=O)CCSc1nc(-c2ccco2)cc(C(F)(F)F)n1 | 3.04*
Cn1c(SCC(=O)Nc2ccc(F)cc2)nnc1-c1ccc2ccccc2c1 | -0.34
CCc1n(CC)c2ccccc2[n+]1CC(O)COc1ccccc1OC (stereo not drawn) | 0.58
OCC1OC(Nc2ccc(Cl)cc2)C(O)C(O)C1O (stereo not drawn) | 3.36*
Cc1ccccc1NC(=O)NCCc1ccccc1 | 0.42
CCN(CCC#N)c1ccc(N=Nc2c(O)ccc3ccccc23)cc1 | 6.13*
Cc1ccccc1N1C(=O)CSC1=S | 0.65
Cn1cc(C(=O)c2ccc(Cl)cc2)cc1/C=C(\C#N)S(=O)(=O)c1cccs1 | 1.33
COCCN1C(=O)C(O)=C(C(=O)c2cc3ccccc3o2)C1c1cccc(OC)c1 (stereo not drawn) | -1.69
CC1(C)CC(=O)C2=C(C1)Nc1ccccc1N(C(=O)c1ccccc1)C2c1ccc([N+](=O)[O-])s1 (stereo not drawn) | -0.46
CC(=O)Nc1nc([N+](=O)[O-])c(SCC(=O)O)s1 | 2.54
Cn1c(=O)c2c(nc(Cl)n2Cc2ccccc2)n(C)c1=O | -3.91
CC(=O)C1C(=O)CC(c2ccc(Cl)cc2)CC1=O (stereo not drawn) | 4.14
CN(C)c1ccc(-c2nc3n(n2)C(c2cccnc2)C2=C(CCCC2=O)N3)cc1 (stereo not drawn) | 1.23
CS(=O)(=O)N1N=C(c2ccco2)CC1c1cn(-c2ccccc2)nc1-c1ccccc1 (stereo not drawn) | -1.71
COC(=O)c1ccc(/C=N/NC(N)=S)n1-c1ccc(F)cc1 | 0.09
O=C(c1cccs1)C(O)c1cccs1 (stereo not drawn) | -0.15
N#CC1=C(N)Oc2n[nH]c(-c3ccccc3)c2C1C1CCCCC1 (stereo not drawn) | -1.38
SMILES | Dicer processing
N#CC(C#N)C(CC(=O)c1ccccc1)c1ccccc1 (stereo not drawn) | 4.16*
CCOC(=O)Nc1nc2ccc(C)cc2s1 | 0.79
OC(COc1ccc(Cl)c(Cl)c1)CN1CCCN(c2nc3ccc(Cl)cc3s2)CC1 (stereo not drawn) | -0.36
Cc1ccc(S(=O)(=O)NCCCCCC(=O)O)cc1 | -0.2
O=C(NCc1ccco1)c1cc2n(n1)C(C(F)(F)F)CC(c1ccc(Cl)cc1)N2 (stereo not drawn) | 2.94
CC1=C(C(=O)OC2CCCCC2)C(c2coc3ccc(C)cc3c2=O)C2=C(CCCC2=O)N1 (stereo not drawn) | 3.24*
CCOC(=O)/C(C#N)=C/c1ccc(C)cc1 | 1.25
CN(C)c1ccc(C=C2C(=O)N(c3ccccc3)C(=O)N(c3ccccc3)C2=O)cc1 | 1.65
CCc1ccc(CN2CCC(N3CCN(CCO)CC3)CC2)cc1 | 0.59
CCn1c(C(C)Oc2ccc(Cl)cc2)n[nH]c1=S (stereo not drawn) | -6.24
CC(C)(C)c1ccc(-c2nnc(NC(=O)C(Cl)(Cl)Cl)s2)cc1 | -0.32
CC1CCc2c(sc3nnn(CC(=O)Nc4ccc(Br)cc4)c(=O)c23)C1 (stereo not drawn) | -1.05
C#CCN1C(=O)C(=O)c2ccccc21 | -1.47
O=C(O)c1cc2n(n1)C(C(F)(F)F)CC(c1ccc(Cl)cc1)N2 (stereo not drawn) | 1.73
O=C1c2ccccc2C(=O)N1C1CCN(Cc2ccccc2)CC1 | 0.97
C=C(C)CC1C(=O)N(S(=O)(=O)c2ccccc2Cl)N=C1C (stereo not drawn) | 1.32
COc1ccc(-c2nc3n(n2)C(=O)CC(c2cccs2)S3)cc1 (stereo not drawn) | 5.59*
COc1cc(OC)cc(C(C)(C)OC(=O)NN)c1 | -2.5
CCOC(=O)c1sc(N2C(=O)c3oc4ccc(C)cc4c(=O)c3C2c2ccccc2F)nc1C (stereo not drawn) | 0.37
CC(C)(C)c1ccc(Oc2cnn(-c3ccccc3)c(=O)c2Cl)cc1 | -1.04
COc1ccc(S(=O)(=O)N2CCSC2c2ccccc2Cl)cc1 (stereo not drawn) | 3.32*
COc1ccccc1NC(=S)N/N=C/c1ccco1 | 1.44
Cc1cc(C=C2C(=O)NC(=S)NC2=O)cc(C)c1O | -1.62
COc1ccc(C2C3=C(CC(c4ccco4)CC3=O)Nc3nc4ccccc4n32)cc1 (stereo not drawn) | 3.13*
CCN(CC)CCOC(=O)c1ccc(N[C@@H]2O[C@H](CO)[C@@H](O)[C@H](O)[C@H]2O)cc1 | -1.29
CCOC(=O)[C@H](CCCN=C(N)N)NC(=O)c1ccccc1 | 4.75*
COC(=O)c1cc(/C=N/NC(N)=O)cn1C | -0.45

Source: PubChem (Center for Chemical Genomics, University of Michigan)
